This is an account of results in PubChem BioAssay (NCATS).

Molecules are shown by their SMILES. Values without a mark were called inactive. Inconclusive results are not listed. Active and inactive are the calls of the source. Unless noted, the call rests on the fitted dose curve; in most records, active means well fitted curve in the direction sought with a large enough effect; inconclusive means small, poorly fitted or top-dose-only effect, or another doubt; inactive means no such curve, though single readings can be large; an effect the other way counts as inactive or inconclusive.

For assay [1], the target named is Lysosomal acid glucosylceramidase (Homo sapiens) (UniProt P04062). The experiment in a line: Glucocerebrosidase-p2 (AID 348; in the data active means potency below about 10 µM; further: potency means the concentration at half of the fitted maximal effect). The note with it: purified GBA, blue fluorogenic substrate, 40 min. Summed up:
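Normal human glucocerebrosidase (0.2 nM) with blue fluorogenic substrate (80 uM final) in citrate/phosphate pH 5.9 with 10mM sodium taurocholate, 0.01% tween-20; 40 min RT, NaOH/glycine stop; fluorescence Ex 365/Em 440; AC50 from a titration from 0.6 nM upwards.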

Assay [2] deals with Glucocorticoid receptor (Homo sapiens) (UniProt P04150). Nature of the assay: GR-GFP Redistribution (AID 450;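 active means compounds whose dose series gives a full or clear partial fitted curve of increased nuclear translocation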; further: potency means the concentration at half of the fitted maximal effect). The note with it: U2OS GR-GFP nuclear translocation, laser cytometry, 2 h.
For assay [3] the target is unchanged. The experiment in a line: GR-EFC Redistribution (AID 451; calls by dose curve; further: potency means the concentration at half of the fitted maximal effect). The note with it: CHO-K1 GR-EFC translocation, beta-gal luminescence, 2 h. The procedure, abridged:
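CHO-K1 cells stably expressing nuclear-localized β-gal enzyme acceptor and GR fused C-terminally to the enzyme donor fragment; ligand-driven nuclear translocation restores β-gal by complementation. Compounds titrated up to 46 uM final, 2 h at 37 °C; luminescence read.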

In assay [4] the target is Mitogen-activated protein kinase 10 (Mus musculus) (UniProt Q61831). Nature of the assay: JNK3 AlphaScreen Assay (AID 530; active means well fitted curve in either direction with a large enough effect, not every such curve was filed as active;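 further: kinase came from lysate of stimulated human HepG2 cells; signal reports phosphorylation of biotinylated GST-cJun 1-79 at Ser73 with 10 µM ATP; on the % scale 0 is the no-effect control and ±100 the full control effect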). The note with it: JNK3 lysate, c-Jun phosphorylation; series mostly up to 57.1 µM. Summed up:
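Biotinylated GST-cJun(1-79) served as substrate for JNK3 in HepG2 lysates stimulated with IL-1beta and TNF-alpha. ATP was 10 uM final, pH 7.6. Ser73 phosphorylation was quantified by AlphaScreen (680 nm excitation).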
Background: Bead proximity is the source of the signal in Alpha formats.

Assay [5] has as its target 3',5'-cyclic-AMP phosphodiesterase 4B (Homo sapiens) (UniProt Q07343). The experiment in a line: qHTS Assay for Inhibitors of PDE-IV (AID 607; active means well fitted activation curve with a large enough effect in the main read-out, with a control signal flat, not every such curve was filed as active; further: % of control where 0% means no effect). Conditions: HEK293 ACTOne CNG channel cells, membrane potential fluorescence; series mostly up to 22.9 µM. Summed up: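 The readout is membrane depolarisation from a cAMP-sensing CNG channel, detected with a potential dye at ex 535/em 590. Cells were HEK293-derived (endogenous PDE-IV) at 1000 cells/well, titrated up to 22.9 uM final.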

Assay [6] addresses Cytochrome P450 3A4 (Homo sapiens) (UniProt P08684). Nature of the assay: qHTS Assay for Activators of Cytochrome P450 3A4 (AID 885). Further: nearly all actives have a fitted effect of over 65% in size. The note with it: recombinant CYP3A4, Luciferin-PPXE luminescence, 60 min; series mostly up to 57.1 µM. The procedure, abridged:
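Activators are scored by enhanced luminescence from CYP3A4 conversion of luciferin-PPXE (25uM, equal to KM) to luciferin, after 60 min at RT with an NADPH-regenerating system.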
For orientation: Quantitative high-throughput screening tests each substance at several concentrations.

The target in assay [7] is Dual specificity protein kinase CLK4 (Homo sapiens) (UniProt Q9HAZ1). The experiment in a line: qHTS Assay for Inhibitors of CDC-like Kinase 4 (Kinase-Glo Assay) (AID 1770). Further: nearly all actives have a fitted effect of over 65% in size. Further: potency means the concentration at half of the fitted maximal effect. The note with it: recombinant Clk4, Kinase-Glo ATP depletion luminescence; series mostly up to 66.7 µM. The procedure, abridged:
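25 nM Clk4 with 100 uM RS repeat peptide and 1 uM ATP (final) in Tris pH7.5, 10 mM MgCl2, 4.5 h at room temperature. Remaining ATP measured by Kinase-Glo luciferase luminescence.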

For assay [8] the target is unchanged. The experiment in a line: qHTS Assay for Inhibitors of CDC-like Kinase 4 (ADP-Glo Assay) (AID 1771). Further: nearly all actives have a fitted effect of over 70% in size. Further: potency means the concentration at half of the fitted maximal effect. Conditions: recombinant CLK4, ADP-Glo luminescence; series mostly up to 80 µM. The procedure, abridged:
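25 nM Clk4, 100 uM RS peptide, 1 uM ATP (final); 2 mM MgCl2, 0.5 mM EGTA, 2.5 mM DTT, 0.01% Triton X-100; 1 hr RT. ADP-Glo readout: ATP depletion 45 min, conversion/luciferase 30 min, luminescence.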

For assay [9] the target is unchanged. The experiment in a line: qHTS Assay for Inhibitors of CDC-like Kinase 4 (ADP-FP Assay) (AID 1795). Further: nearly all actives have a fitted effect of over 60% in size. Further: potency means the concentration at half of the fitted maximal effect. Conditions: Transcreener ADP fluorescence polarization; series mostly up to 50 µM. Summed up:
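Recombinant Clk4 (6.25 nM) phosphorylated 100 uM RS repeat peptide with 1 uM ATP in 25 mM Tris pH 7.5, 10 mM MgCl2, 0.5 mM EGTA, 2.5 mM DTT, 0.01% Triton X-100 for 1 h. ADP was detected by Transcreener ADP2 competitive fluorescence polarization after 30 min at room temperature.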

The target in assay [10] is Ubiquitin carboxyl-terminal hydrolase 1 (Homo sapiens) (UniProt O94782). Nature of the assay: Inhibitors of USP1/UAF1: Pilot qHTS (AID 504865).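 Further: rhodamine fluorescence freed from ubiquitin-rhodamine substrate followed over time; top concentration of the series differs between compounds; on the % scale 0 is the no-effect control and ±100 the full control effect; nearly all actives have a fitted effect of over 35% in size.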 Conditions: purified USP1/UAF1, Ub-rhodamine cleavage fluorescence; series mostly up to 54.9 µM. Summed up: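 USP1/UAF1 complex at 1 nM preincubated 15 min at room temperature with compound, then Ub-Rho substrate added at 150 nM final. Fluorescence (480/540 nm) read kinetically in 50 mM HEPES pH 7.8, 0.5 mM EDTA, 1 mM TCEP, 0.1 mg/ml BSA, 0.01% Tween-20.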

Assay [11] is described as follows: Primary qHTS for small molecule stabilizers of the endoplasmic reticulum resident proteome: Secreted ER Calcium Modulated Protein (SERCaMP) assay (AID 1508630). Further: on the % scale 0 is the no-effect control and ±100 the full control effect. The note with it: SH-SY5Y GLuc-SERCaMP (Gaussia luciferase released on ER calcium loss) secretion, thapsigargin, luminescence; series mostly up to 38.4 µM. The procedure, abridged: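 The SH-SY5Y reporter protocol was run at 3 concentrations up to 38.3 uM (primary) or 11 concentrations (follow-up): 16 h compound, 100 nM thapsigargin for 4 h, then extracellular luciferase luminescence.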

Assay [12] in a line: qHTS Assay for Identification of Small Molecule Agonists for Hypoxia Response Element Signaling Pathway (AID 914; active means well fitted activation curve with a large enough effect in the signal ratio, with a control signal flat, not every such curve was filed as active; the % refers to the signal ratio; further: potency means the concentration at half of the fitted maximal effect). The note with it: ME-180 HRE-bla reporter, beta-lactamase ratio, CoCl2, 17 h; activation: hits give high values. The procedure, abridged:
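Read-out: CCF4 FRET ratio of 460nm to 530nm emission (excitation 405nm) after 2.5 hours at room temperature, taken from HRE-bla ME-180 cells that had been exposed to compound and EC50 CoCl2 for 17 hours.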

Assay [13] is described as follows: NFAT Signaling Pathway (AID 444; active means well fitted curve in either direction with a large enough effect, not every such curve was filed as active;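 further: carbachol stimulus at about its EC50 of 1 µM final; on the % scale 0 is the no-effect control and ±100 the full control effect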). The note with it: Jurkat NFAT-bla M1, carbachol, beta-lactamase ratio, 5 h; at 7.69 µM (top of the series) unless noted. Summed up: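 Jurkat cells carrying an NFAT-driven β-lactamase reporter and co-transfected muscarinic M1 receptor were treated with compound plus carbachol (1 uM final, an EC50 level) for 5 h at 37 °C. CCF4 loading followed for 1 h at RT; 460/530 nm ratio gave %activity.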

The nature of assay [14]: Stat Signaling Pathway (AID 446; active means well fitted curve in either direction with a large enough effect, not every such curve was filed as active;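 further: ME-180 cervical cancer cells given 40 pM IL-6 alongside compound; SIE-controlled beta-lactamase reporter measured as 460/530 nm FRET emission ratio; on the % scale 0 is the no-effect control and ±100 the full control effect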). Conditions: ME-180 (cervical carcinoma) SIE beta-lactamase reporter, IL-6 stimulated, 5 h; at 7.69 µM (top of the series) unless noted. Summed up:
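Emission at 460 and 530 nm (excitation 405 nm) reports SIE-controlled beta-lactamase in ME-180 cells. Cells received compound with 40 pM IL-6 for 5 hrs at 37 C; data scaled between 300 pM IL-6 and 125 nM JAK-inhibitor controls.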

Assay [15] addresses Cytochrome P450 1A2 (Homo sapiens) (UniProt P05177). Nature of the assay: p450-cyp1a2 (AID 410; calls by dose curve; further: potency means the concentration at half of the fitted maximal effect;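 on activity change, negative = inhibition: -100% = full effect of reference inhibitor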). Conditions: recombinant CYP1A2, luciferin-ME demethylation, luminescence; series mostly up to 57 µM. The procedure, abridged: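 20nM CYP1A2, 100uM Luciferin-ME (=Km), 100mM KPO4; cpd 10 min RT; +NADPH regen, 60 min RT; stop/detect 20 min; luminescence. Normalized to furafylline 57 uM = full inhibition.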

Assay [16] concerns the target Cytochrome P450 2C9 (Homo sapiens) (UniProt P11712). Nature of the assay: qHTS Assay for Inhibitors and Substrates of Cytochrome P450 2C9 (AID 883). Further: on the % scale 0 is the no-effect control and ±100 the full control effect; nearly all actives have a fitted effect of over 60% in size. The note with it: recombinant CYP2C9, luciferin-H luminescence, 60 min; series mostly up to 57.1 µM. Summed up:
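A luminogenic readout tracked human CYP2C9 (10nM) converting deoxyluciferin (100uM, at KM) in 25mM KPO4 during 60 min at 37C with regenerated NADPH. Values normalized to 57uM sulphaphenazole as complete inhibition.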

Assay [17] concerns the target Cytochrome P450 3A4 (Homo sapiens) (UniProt P08684). Nature of the assay: qHTS Assay for Inhibitors and Substrates of Cytochrome P450 3A4 (AID 884). Further: nearly all actives have a fitted effect of over 50% in size. Further: potency means the concentration at half of the fitted maximal effect. The note with it: recombinant CYP3A4, Luciferin-PPXE luminescence; series mostly up to 57.1 µM. The procedure, abridged: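 Luminescent readout of luciferin produced by CYP3A4 (20 nM) dealkylation of Luciferin-PPXE, 25 uM (its KM). NADPH-driven reaction ran 60 min at RT after 10 min compound preincubation; data scaled to 57 uM ketoconazole as 100% inhibition.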

In assay [18] the target is Cytochrome P450 2D6 (Homo sapiens) (UniProt P10635). Nature of the assay: qHTS Assay for Inhibitors and Substrates of Cytochrome P450 2D6 (AID 891).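 Further: luciferin methyl ether substrate demethylated by CYP2D6 with NADPH regeneration; on the % scale 0 is the no-effect control and ±100 the full control effect; nearly all actives have a fitted effect of over 60% in size.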 Conditions: recombinant CYP2D6, luciferin-ME EGE luminescence; series mostly up to 57.1 µM. The procedure, abridged: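 Luminescent read-out of luciferin formed by 5 nM human CYP2D6 demethylating 30 uM Luciferin-ME EGE (Km level) over 60 min at room temperature after NADPH regeneration addition. Data normalized to full inhibition by 1.43 uM quinidine.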

Assay [19] concerns the target Cytochrome P450 2C19 (Homo sapiens) (UniProt P33261). The experiment in a line: qHTS Assay for Inhibitors and Substrates of Cytochrome P450 2C19 (AID 899). Further: potency means the concentration at half of the fitted maximal effect; nearly all actives have a fitted effect of over 60% in size. Conditions: recombinant CYP2C19, luciferin-H EGE luminescence; series mostly up to 57.1 µM. The procedure, abridged:
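NADPH-dependent conversion of Luciferin-H EGE (10uM, at KM) by 5nM enzyme in 50mM KPO4, 60 min at 37C following 10 min compound preincubation. Stopped with luciferin detection buffer; luminescence read after 20 min.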

Cytochrome P450 3A4 (Homo sapiens), sequence (P08684 whole entry, looked up): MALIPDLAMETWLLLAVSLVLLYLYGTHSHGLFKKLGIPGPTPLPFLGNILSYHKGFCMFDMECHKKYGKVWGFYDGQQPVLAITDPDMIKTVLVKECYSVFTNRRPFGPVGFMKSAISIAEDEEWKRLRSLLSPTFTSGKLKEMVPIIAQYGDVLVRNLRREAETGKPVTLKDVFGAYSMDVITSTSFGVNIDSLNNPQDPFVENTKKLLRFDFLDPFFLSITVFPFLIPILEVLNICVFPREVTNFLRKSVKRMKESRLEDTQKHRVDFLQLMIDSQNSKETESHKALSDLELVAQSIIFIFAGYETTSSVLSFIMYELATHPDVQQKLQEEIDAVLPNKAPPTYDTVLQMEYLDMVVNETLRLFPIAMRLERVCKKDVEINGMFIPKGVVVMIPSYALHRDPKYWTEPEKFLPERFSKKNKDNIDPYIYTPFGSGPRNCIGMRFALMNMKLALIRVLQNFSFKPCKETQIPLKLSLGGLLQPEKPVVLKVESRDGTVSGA
Dual specificity protein kinase CLK4 (Homo sapiens), sequence (Q9HAZ1 whole entry, looked up): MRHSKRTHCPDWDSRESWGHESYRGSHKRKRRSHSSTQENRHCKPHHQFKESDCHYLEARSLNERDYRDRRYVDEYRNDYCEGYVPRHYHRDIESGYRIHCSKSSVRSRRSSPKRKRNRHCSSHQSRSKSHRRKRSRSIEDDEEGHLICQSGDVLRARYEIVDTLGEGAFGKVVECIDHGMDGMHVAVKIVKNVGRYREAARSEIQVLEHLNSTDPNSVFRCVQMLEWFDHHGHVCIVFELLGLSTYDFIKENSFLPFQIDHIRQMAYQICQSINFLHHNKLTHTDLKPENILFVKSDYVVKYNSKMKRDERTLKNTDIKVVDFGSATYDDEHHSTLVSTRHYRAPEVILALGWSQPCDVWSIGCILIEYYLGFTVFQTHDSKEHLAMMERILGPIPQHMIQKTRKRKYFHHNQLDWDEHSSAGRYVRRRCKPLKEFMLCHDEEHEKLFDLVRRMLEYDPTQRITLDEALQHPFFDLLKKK
Cytochrome P450 1A2 (Homo sapiens), sequence (P05177 whole entry, looked up): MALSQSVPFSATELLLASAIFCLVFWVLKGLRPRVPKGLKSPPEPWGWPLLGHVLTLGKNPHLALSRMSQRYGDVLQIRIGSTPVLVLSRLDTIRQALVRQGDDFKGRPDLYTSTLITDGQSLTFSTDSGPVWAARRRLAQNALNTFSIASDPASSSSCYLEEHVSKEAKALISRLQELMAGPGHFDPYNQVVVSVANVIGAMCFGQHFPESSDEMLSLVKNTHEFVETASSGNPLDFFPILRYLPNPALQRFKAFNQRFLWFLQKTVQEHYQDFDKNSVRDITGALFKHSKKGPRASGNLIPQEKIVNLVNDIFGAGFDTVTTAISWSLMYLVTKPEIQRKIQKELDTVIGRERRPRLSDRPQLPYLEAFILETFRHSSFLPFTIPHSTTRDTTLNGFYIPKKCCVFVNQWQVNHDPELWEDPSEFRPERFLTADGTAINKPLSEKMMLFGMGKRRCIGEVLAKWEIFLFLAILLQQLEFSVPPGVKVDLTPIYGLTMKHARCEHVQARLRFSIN
Lysosomal acid glucosylceramidase (Homo sapiens), sequence (P04062 whole entry, looked up): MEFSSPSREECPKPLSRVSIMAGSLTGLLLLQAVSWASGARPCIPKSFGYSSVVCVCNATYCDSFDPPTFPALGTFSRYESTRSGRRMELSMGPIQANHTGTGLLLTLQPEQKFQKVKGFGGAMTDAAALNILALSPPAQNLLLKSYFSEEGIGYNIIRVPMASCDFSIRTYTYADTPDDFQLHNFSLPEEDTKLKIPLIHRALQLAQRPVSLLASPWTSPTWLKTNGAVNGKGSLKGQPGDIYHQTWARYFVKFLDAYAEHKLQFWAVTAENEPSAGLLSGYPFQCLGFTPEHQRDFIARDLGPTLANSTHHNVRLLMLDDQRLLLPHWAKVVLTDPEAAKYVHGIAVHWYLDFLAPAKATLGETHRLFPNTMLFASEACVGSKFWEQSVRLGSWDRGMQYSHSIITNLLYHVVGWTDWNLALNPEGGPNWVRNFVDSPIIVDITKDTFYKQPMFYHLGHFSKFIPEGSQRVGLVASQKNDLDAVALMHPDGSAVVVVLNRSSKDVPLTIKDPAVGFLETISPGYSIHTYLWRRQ
3',5'-cyclic-AMP phosphodiesterase 4B (Homo sapiens), sequence (Q07343 whole entry, looked up): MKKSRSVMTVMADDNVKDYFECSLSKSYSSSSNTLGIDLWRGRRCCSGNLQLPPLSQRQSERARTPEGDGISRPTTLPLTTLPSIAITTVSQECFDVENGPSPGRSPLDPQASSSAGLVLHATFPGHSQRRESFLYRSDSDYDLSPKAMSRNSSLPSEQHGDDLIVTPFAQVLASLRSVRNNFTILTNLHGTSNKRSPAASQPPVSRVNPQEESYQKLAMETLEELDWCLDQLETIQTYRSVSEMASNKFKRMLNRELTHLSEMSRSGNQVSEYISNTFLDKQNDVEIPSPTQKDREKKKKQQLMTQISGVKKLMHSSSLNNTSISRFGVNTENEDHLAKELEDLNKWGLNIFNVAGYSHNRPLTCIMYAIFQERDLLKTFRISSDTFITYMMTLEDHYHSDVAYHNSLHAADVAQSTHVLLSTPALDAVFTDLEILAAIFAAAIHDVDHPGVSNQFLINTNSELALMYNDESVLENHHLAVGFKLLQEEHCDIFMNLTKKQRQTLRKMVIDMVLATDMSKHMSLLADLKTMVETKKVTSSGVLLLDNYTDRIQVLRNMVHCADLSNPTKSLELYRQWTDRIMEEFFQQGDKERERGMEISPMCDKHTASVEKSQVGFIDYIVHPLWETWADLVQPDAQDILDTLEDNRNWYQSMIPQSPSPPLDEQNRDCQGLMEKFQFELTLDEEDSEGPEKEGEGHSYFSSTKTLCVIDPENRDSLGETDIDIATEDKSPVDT
Glucocorticoid receptor (Homo sapiens), sequence (P04150 whole entry, looked up): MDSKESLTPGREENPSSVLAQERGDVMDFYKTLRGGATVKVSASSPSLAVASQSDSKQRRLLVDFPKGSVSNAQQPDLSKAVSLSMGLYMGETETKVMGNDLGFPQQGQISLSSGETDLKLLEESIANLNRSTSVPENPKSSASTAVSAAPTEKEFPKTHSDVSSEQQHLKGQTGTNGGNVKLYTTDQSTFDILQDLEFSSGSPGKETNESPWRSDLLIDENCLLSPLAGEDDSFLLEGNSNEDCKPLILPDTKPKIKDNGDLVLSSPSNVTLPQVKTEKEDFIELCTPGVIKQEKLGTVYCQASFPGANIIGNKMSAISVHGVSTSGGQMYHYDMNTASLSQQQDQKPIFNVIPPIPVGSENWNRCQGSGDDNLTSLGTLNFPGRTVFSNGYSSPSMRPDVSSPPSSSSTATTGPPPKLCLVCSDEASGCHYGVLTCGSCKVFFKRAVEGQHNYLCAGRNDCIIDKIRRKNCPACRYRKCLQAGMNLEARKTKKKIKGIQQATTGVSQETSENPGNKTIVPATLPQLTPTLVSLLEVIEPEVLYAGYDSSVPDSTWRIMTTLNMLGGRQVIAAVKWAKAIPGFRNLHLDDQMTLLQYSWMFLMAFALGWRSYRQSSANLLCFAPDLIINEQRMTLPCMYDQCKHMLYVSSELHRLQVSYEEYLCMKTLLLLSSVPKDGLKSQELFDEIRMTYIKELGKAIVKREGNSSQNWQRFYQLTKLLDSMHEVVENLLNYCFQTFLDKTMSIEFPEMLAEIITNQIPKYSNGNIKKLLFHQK
Ubiquitin carboxyl-terminal hydrolase 1 (Homo sapiens), sequence (O94782 whole entry, looked up): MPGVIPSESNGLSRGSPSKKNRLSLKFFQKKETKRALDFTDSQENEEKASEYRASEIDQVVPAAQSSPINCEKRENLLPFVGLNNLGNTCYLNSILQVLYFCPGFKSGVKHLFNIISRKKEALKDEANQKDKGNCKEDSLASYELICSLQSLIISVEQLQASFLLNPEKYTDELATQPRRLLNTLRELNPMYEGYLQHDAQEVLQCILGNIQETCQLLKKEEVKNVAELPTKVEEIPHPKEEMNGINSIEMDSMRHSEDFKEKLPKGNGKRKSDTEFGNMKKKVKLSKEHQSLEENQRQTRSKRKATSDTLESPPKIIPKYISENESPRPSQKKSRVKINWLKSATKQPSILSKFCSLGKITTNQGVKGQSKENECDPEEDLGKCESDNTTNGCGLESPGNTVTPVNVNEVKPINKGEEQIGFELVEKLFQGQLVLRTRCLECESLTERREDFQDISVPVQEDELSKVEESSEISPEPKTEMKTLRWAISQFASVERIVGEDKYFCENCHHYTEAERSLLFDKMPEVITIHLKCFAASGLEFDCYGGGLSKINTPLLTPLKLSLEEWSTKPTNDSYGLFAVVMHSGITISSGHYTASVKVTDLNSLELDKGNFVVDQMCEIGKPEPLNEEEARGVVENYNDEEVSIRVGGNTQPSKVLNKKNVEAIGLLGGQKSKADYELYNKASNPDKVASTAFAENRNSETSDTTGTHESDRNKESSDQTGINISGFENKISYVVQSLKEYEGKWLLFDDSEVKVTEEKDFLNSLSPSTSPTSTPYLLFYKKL
Cytochrome P450 2C9 (Homo sapiens), sequence (P11712 whole entry, looked up): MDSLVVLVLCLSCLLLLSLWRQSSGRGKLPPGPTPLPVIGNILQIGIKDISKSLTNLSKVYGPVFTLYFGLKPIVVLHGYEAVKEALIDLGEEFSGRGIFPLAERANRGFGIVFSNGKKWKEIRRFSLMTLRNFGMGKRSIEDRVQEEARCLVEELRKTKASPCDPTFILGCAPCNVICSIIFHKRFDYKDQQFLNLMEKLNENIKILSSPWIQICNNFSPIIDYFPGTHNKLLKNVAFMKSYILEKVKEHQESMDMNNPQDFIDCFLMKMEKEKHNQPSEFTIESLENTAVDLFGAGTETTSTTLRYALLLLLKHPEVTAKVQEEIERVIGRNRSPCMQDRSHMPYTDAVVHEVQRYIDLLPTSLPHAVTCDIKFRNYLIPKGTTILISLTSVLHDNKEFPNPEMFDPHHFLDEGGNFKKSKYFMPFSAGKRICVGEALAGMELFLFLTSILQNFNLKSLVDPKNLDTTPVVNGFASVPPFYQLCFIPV

Turning to `COc1ccc(-c2nc3cnc(OCc4ccccc4)nc3n(CCC#N)c2=O)cc1`, the Potency in assay [1] is above 11.4 µM; in assay [2], above 9.22 µM; in assay [3] it was above 46 µM. The Potency result in [4], in [5], in assay [6], in assay [7], in assay [8] and in [9] was “inactive” in each case. For the same compound, the Potency result in [10] was “inactive”. The outcome in assay [11] was inactive.

With `O=c1c(-c2cc(F)cc(F)c2)nc2cnc(N3CCOCC3)nc2n1Cc1ccc(F)cc1`, the Potency in [1] is above 11.4 µM; in [2], above 9.22 µM; in [3] it was above 46 µM; in [12] it was 3.16 µM (active). For the same compound, the Potency result in assay [4], in assay [5], in [7], in assay [8], in [9] and in [10] was “inactive” throughout. In addition, the outcome in [11] was inactive.

For the compound `c1nc(N2CCOCC2)c2cc(-c3ccoc3)ccc2n1`, the Potency in assay [1] is above 11.4 µM; in assay [2], above 46 µM; in assay [3], above 46 µM; in assay [7], 0.224 µM (active); in assay [8], 0.631 µM (active); in assay [9], 0.178 µM (active). Also, in assay [13], the activity change, negative = inhibition was 17.9%. In addition, the activity, negative = inhibition in [14] was -19.4%. The Potency entry in [4] and in assay [10] was “inactive” in each case. Further, the outcome in assay [11] was inactive.

On to `CCNc1ncc2nc(-c3ccc(OC)cc3)c(=O)n(Cc3ccc(F)cc3)c2n1`, for which the Potency in assay [1] is above 11.4 µM; in [2], above 9.22 µM; in assay [3], above 46 µM; in assay [12] it was 1.26 µM (active). The Potency entry in assay [15], in assay [4], in [16], in assay [7], in assay [8] and in [9] was “inactive” each time. Also, the Potency entry in assay [10] is “inactive”. Further, the outcome in assay [11] was inactive.

Regarding `O=c1c(-c2ccc(Cl)cc2)nc2cnc(N3CCOCC3)nc2n1Cc1ccc(F)cc1`, the Potency in assay [1] was above 11.4 µM; in assay [2] it was above 9.22 µM; in [3] it was above 46 µM; in assay [12] it was 3.16 µM (active). Besides, the Potency result in assay [15], in assay [4], in [17], in assay [18], in assay [7] and in [8] was “inactive” in each case. The Potency entry in assay [9] and in [10] was “inactive” in each case. Also, in [11], the result was inactive.

`CN(C)c1ccc(-c2cncnc2Nc2ccc(F)cc2)cc1`: the Potency in assay [1] is above 11.4 µM; in assay [15], 0.501 µM (active); in assay [2], above 46 µM; in [3], above 46 µM; in assay [17], 0.794 µM (active); in assay [19], 0.794 µM (active). The Potency in [7] and in assay [8] was 10 µM (active) each time. Further, in assay [14], the activity, negative = inhibition is -2.86%. Also, the Potency entry in assay [6], in [9] and in assay [10] was “inactive” throughout. For the same compound, in [11], the outcome was inactive.

In the case of `COc1ccc(-c2nc3cnc(N(C)C)nc3n(Cc3ccc(F)cc3)c2=O)cc1`, the Potency in [1] is above 11.4 µM; in [2], above 9.22 µM; in assay [3], above 46 µM. In assay [13], the activity change, negative = inhibition was 102% [activator] (active). Besides, in assay [14], the activity, negative = inhibition was 126% [activator] (active). The Potency entry in assay [4], in [5], in assay [7], in assay [8], in assay [9] and in assay [10] was “inactive” each time. Besides, in assay [11], the result was inactive.
